Several values for one entry are separate records, joined by “and”; a condition that tells them apart may be missing. Identical values can stand only once. Records with an inconclusive call do not appear. A number with no mark means an inactive call. Calls follow the shape of the dose curve; as a rule, active = well fitted cell-killing curve with a large enough effect; inconclusive = small, poorly fitted or top-dose-only effect; inactive = flat fitted curve, though single readings scatter.
% is scaled to controls: 0 for no effect and ±100 for the full control effect.

A short description of the test: Cellular viability qHTS for adrenocortical cancer (ACC) cell line SW-13 (AID 1963989).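 Also: cells grown in serum-free medium with ITS supplement; nearly all actives have a fitted effect of over 65% in size.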 To be noted: SW-13 ACC cells viability, CellTiter-Glo, 48 h; activity (max response): stronger effect = lower value. The procedure, abridged: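 IC50 and maximal-response values come from four-parameter logistic fits of titration data. SW-13 cells in serum-free medium received compounds (up to 46 uM final) for 48 h before CellTiter-Glo luminescence.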
A general note: qHTS replaces the single test concentration by a dilution series.
With `CC(C)c1noc(N2CCC(COc3ccc(-c4ccc(S(C)(=O)=O)cc4)nc3)CC2)n1`, the activity (max response) was -1.34%.

As to `CS(=O)(=O)c1ccc([C@@H](O)[C@@H](CO)NC(=O)C(Cl)Cl)cc1`, the activity (max response) is -8.84%.

Turning to `COc1cc(C)nc(-n2nc(C)cc2OC)n1`, the activity (max response) is 11%.

As to `CCN(CC)C(=O)C1CN2CCc3cc(OC)c(OC)cc3C2CC1OC(C)=O` (stereo unspecified), the activity (max response) was -2.45%.

In the case of `COC(=O)N[C@@H](C)CNc1nccc(-c2cn(C(C)C)nc2-c2cc(Cl)cc(NS(C)(=O)=O)c2F)n1`, the activity (max response) is -16%.

With `CN1CCN(c2c(F)cc3c(=O)c(C(=O)O)cn4c3c2SCC4)CC1`, the activity (max response) was -3.92%.

As to `O=c1c(O)c(-c2ccc(O)cc2O)oc2cc(O)cc(O)c12`, the activity (max response) was 14.7%.

Turning to `O=C(NC[C@H](O)CN1CCc2ccccc2C1)c1cc(NC2COC2)ncn1`, the activity (max response) is -16.9%.

As for `CNC(=O)c1ccc(-c2cnc3ncc(Cc4ccc5ncccc5c4)n3n2)cc1F`, the activity (max response) is 0.555%.

For the compound `COc1ccc(CCN2CCN(CCCc3ccccc3)CC2)cc1OC`, the activity (max response) is -13%.

With `COc1c(N2C[C@@H]3CCCN[C@H]3C2)c(F)cc2c(=O)c(C(=O)O)cn(C3CC3)c12`, the activity (max response) is -9.27%.

Consider `CC(S)C(=O)NCC(=O)O` (stereo unspecified), for which the activity (max response) was 6.56% and -5.95%.

For the compound `CS(=O)(=O)OCCCCOS(C)(=O)=O`, the activity (max response) is 4.16%.

For `N[C@@H](CSCCCO)C(=O)O`, the activity (max response) was 14.2%.

With `CCN(CC)CCN`, the activity (max response) was 6.69%.

As for `OC[C@]1(O)OC[C@@H](O)[C@H](O)[C@@H]1O`, the activity (max response) is 6.17%.

The values above are taken from PubChem BioAssay (NCATS).
